Assay results taken from PubChem BioAssay (EPA / NIEHS).
Results filed as inconclusive are left out. Active and inactive are the calls of the source. Rule for the calls, unless noted: active = hit-call score of the fitted dose curve at least 0.9, where 1 is the maximum; inconclusive = response in the unintended direction; inactive = score below 0.9.

read-out: sulfotransferase (SULT2A), SULT2A1 (gene 6822); assay: CLD_SULT2A_48hr: CellzDirect (CLD) Gene Expression Assay for sulfotransferase (SULT2A) at 48 hours (AID 2283710);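 note: hits raise SULT2A1 transcript above the 0.2% DMSO vehicle baseline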
Procedure, shortened: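 Primary human hepatocytes (two donor preparations) dosed daily for two days with chemicals at multiple concentrations, vehicle 0.2% DMSO; SULT2A1 mRNA induction at 48 h by quantitative nuclease protection assay, chemiluminescent read-out, fitted for gain of signal versus DMSO.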

SMILES | outcome | AC50
Oc1ccccc1-c1ccccc1 | inactive | 
Fc1ccc(Oc2ccnc3cc(Cl)cc(Cl)c23)cc1 | inactive | 
CCCC1COC(Cn2cncn2)(c2ccc(Cl)cc2Cl)O1 (stereo not given) | inactive | 
CCOC(=O)CC(SP(=S)(OC)OC)C(=O)OCC (stereo not given) | inactive | 
N#Cc1nn(-c2c(Cl)cc(C(F)(F)F)cc2Cl)c(N)c1S(=O)C(F)(F)F (stereo not given) | inactive | 
CON(C)C(=O)Nc1ccc(Cl)c(Cl)c1 | inactive | 
COP(N)(=O)SC (stereo not given) | inactive | 
CCNc1nc(Cl)nc(NCC)n1 | inactive | 
O=C(Nc1ccccc1)Nc1ccnc(Cl)c1 | inactive | 
CCOP(=S)(OCC)SCn1c(=O)oc2cc(Cl)ccc21 | inactive | 
Cc1c(F)c(F)c(COC(=O)C2C(/C=C(\Cl)C(F)(F)F)C2(C)C)c(F)c1F (stereo not given) | inactive | 
CS/C(C)=N/OC(=O)N(C)SN(C)C(=O)O/N=C(\C)SC | inactive | 
CC(C)C1(C)N=C(c2nc3ccccc3cc2C(=O)O)NC1=O (stereo not given) | inactive | 
CC(Oc1ccc(Cl)cc1Cl)C(=O)O (stereo not given) | inactive | 
COc1nc(NC(C)C)nc(NC(C)C)n1 | inactive | 
N#Cc1cc(Br)c(O)c(Br)c1 | inactive | 
OC(c1ccc(Cl)cc1)(c1cncnc1)c1ccccc1Cl (stereo not given) | inactive | 
CCCN(CCC)c1c([N+](=O)[O-])cc(S(N)(=O)=O)cc1[N+](=O)[O-] |  | 6.29 µM (active)
CCCCC(CC)COC(=O)c1ccccc1C(=O)OCC(CC)CCCC (stereo not given) | inactive | 
C=CCC1=C(C)C(OC(=O)C2C(C=C(C)C)C2(C)C)CC1=O (stereo not given) | inactive | 

read-out: HMG-CoA synthase (HMGCS2), HMGCS2 (gene 3158); assay: CLD_HMGCS2_48hr: CellzDirect (CLD) Gene Expression Assay for HMG-CoA synthase (HMGCS2) at 48 hours (AID 2283711)
Procedure, shortened: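 Primary human hepatocytes from two donors dosed daily for two days, 0.2% DMSO vehicle. HMGCS2 mRNA measured 48 h after dosing by quantitative nuclease protection assay with chemiluminescent read-out; induction fitted relative to DMSO, cytotoxicity flagged by microscopy.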

SMILES | outcome
COP(N)(=O)SC (stereo not given) | inactive
CCOP(=S)(OCC)SCn1c(=O)oc2cc(Cl)ccc21 | inactive
CS/C(C)=N/OC(=O)N(C)SN(C)C(=O)O/N=C(\C)SC | inactive
CC(Oc1ccc(Cl)cc1Cl)C(=O)O (stereo not given) | inactive
Cc1cc(Cl)ccc1OCC(=O)O | inactive
C=CCC1=C(C)C(OC(=O)C2C(C=C(C)C)C2(C)C)CC1=O (stereo not given) | inactive

system: not listed separately; assay: STM_H9_OrnithineISnorm_perc: Stemina devTOX quickPredict H9 human embryonic stem cell (hESC)-based Assay for Ornithine (ORN) Metabolite Biomarker, Normalized (AID 2283712; active = hit-call score of the fitted dose curve at least 0.9, where 1 is the maximum; inactive = score below 0.9;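 note: ornithine released into spent medium during last day measured by mass spectrometry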)
Procedure, shortened: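 Cells: undifferentiated H9 hESC. Dosing: 72 h, media replaced every 24 h. Sample: final 24-h conditioned media, 40% acetonitrile. Read: UPLC-HRMS ornithine area vs 13C standard, % DMSO control.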

SMILES | AC50 | outcome
CCCCNC(=O)n1c(NC(=O)OC)nc2ccccc21 | 6.13 µM (active) | 
CCCC1COC(Cn2cncn2)(c2ccc(Cl)cc2Cl)O1 (stereo not given) | 85.5 µM (active) | 
CCOC(=O)CC(SP(=S)(OC)OC)C(=O)OCC (stereo not given) | 76.9 µM (active) | 
CN(C)C(=S)SSC(=S)N(C)C | 17.7 µM (active) | 
N#Cc1nn(-c2c(Cl)cc(C(F)(F)F)cc2Cl)c(N)c1S(=O)C(F)(F)F (stereo not given) | 35.5 µM (active) | 
CON(C)C(=O)Nc1ccc(Cl)c(Cl)c1 | 50 µM (active) | 
CCNc1nc(Cl)nc(NCC)n1 | 0.053 µM (active) | 
COc1nc(NC(C)C)nc(NC(C)C)n1 |  | inactive
OC(c1ccc(Cl)cc1)(c1cncnc1)c1ccccc1Cl (stereo not given) | 50 µM (active) | 
CCCCC(CC)COC(=O)c1ccccc1C(=O)OCC(CC)CCCC (stereo not given) |  | inactive

system: not listed separately; assay: STM_H9_CystineISnorm_perc: Stemina devTOX quickPredict H9 human embryonic stem cell (hESC)-based Assay for Cystine (CYSS) Metabolite Biomarker, Normalized (AID 2283713; active = hit-call score of the fitted dose curve at least 0.9, where 1 is the maximum; inactive = score below 0.9)
Procedure, shortened: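 Secreted cystine was measured by UPLC-HRMS in H9 hESC medium after 72h compound exposure with 24-hourly replenishment. Values are standard-normalized areas relative to 0.1% DMSO.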

SMILES | AC50 | outcome
CCCCNC(=O)n1c(NC(=O)OC)nc2ccccc21 | 8.39 µM (active) | 
CCCC1COC(Cn2cncn2)(c2ccc(Cl)cc2Cl)O1 (stereo not given) | 33.6 µM (active) | 
CCOC(=O)CC(SP(=S)(OC)OC)C(=O)OCC (stereo not given) | 86.9 µM (active) | 
CN(C)C(=S)SSC(=S)N(C)C | 14.5 µM (active) | 
N#Cc1nn(-c2c(Cl)cc(C(F)(F)F)cc2Cl)c(N)c1S(=O)C(F)(F)F (stereo not given) | 88.7 µM (active) | 
CON(C)C(=O)Nc1ccc(Cl)c(Cl)c1 | 73.3 µM (active) | 
CCNc1nc(Cl)nc(NCC)n1 |  | inactive
COc1nc(NC(C)C)nc(NC(C)C)n1 | 13.5 µM (active) | 
CCCCC(CC)COC(=O)c1ccccc1C(=O)OCC(CC)CCCC (stereo not given) | 30 µM (active) | 

system: not listed separately; assay: STM_H9_OrnCyssISnorm_ratio: Stemina devTOX quickPredict H9 human embryonic stem cell (hESC)-based Assay for Ornithine (ORN):Cystine (CYSS) Ratio (AID 2283714)
Procedure, shortened: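 Undifferentiated H9 hESCs exposed 72 h, media and compound replaced every 24 h; final 24-h conditioned media deproteinized and analysed by UPLC-HRMS against C13 spike-ins. Value is the internal-standard-normalized ORN/CYSS ratio versus 0.1% DMSO.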

SMILES | AC50 | outcome
CCCCNC(=O)n1c(NC(=O)OC)nc2ccccc21 | 6.59 µM (active) | 
CCCC1COC(Cn2cncn2)(c2ccc(Cl)cc2Cl)O1 (stereo not given) | 57.5 µM (active) | 
CCOC(=O)CC(SP(=S)(OC)OC)C(=O)OCC (stereo not given) | 80.9 µM (active) | 
CN(C)C(=S)SSC(=S)N(C)C | 16.2 µM (active) | 
N#Cc1nn(-c2c(Cl)cc(C(F)(F)F)cc2Cl)c(N)c1S(=O)C(F)(F)F (stereo not given) | 81.7 µM (active) | 
CON(C)C(=O)Nc1ccc(Cl)c(Cl)c1 | 71.7 µM (active) | 
CCNc1nc(Cl)nc(NCC)n1 |  | inactive
COc1nc(NC(C)C)nc(NC(C)C)n1 | 14.6 µM (active) | 
OC(c1ccc(Cl)cc1)(c1cncnc1)c1ccccc1Cl (stereo not given) | 77.7 µM (active) | 
CCCCC(CC)COC(=O)c1ccccc1C(=O)OCC(CC)CCCC (stereo not given) | 30.9 µM (active) | 

read-out: not listed separately; assay: CEETOX_H295R_MTT_cell_viability: Viability Assessment in the CeeTox HT-H295R MTT Assay (AID 2283718; active = hit-call score of the fitted dose curve at least 0.9, where 1 is the maximum; inactive = score below 0.9;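 for AC50: curve fitted both ways so AC50 may mark viability loss or gain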)
Procedure, shortened: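 Human H295R adrenal cells, prestimulated 48 h with 10 uM forskolin, were exposed 48 h to chemicals in 0.1% DMSO. Viability was measured in the same wells by MTT (0.5 mg/ml, 4 h, 37 C), absorbance 570/650 nm, as percent of controls.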

SMILES | AC50 | outcome
CCCCNC(=O)n1c(NC(=O)OC)nc2ccccc21 | 0.015 µM (active) | 
Oc1ccccc1-c1ccccc1 |  | inactive
CCCC1COC(Cn2cncn2)(c2ccc(Cl)cc2Cl)O1 (stereo not given) |  | inactive
CCOC(=O)CC(SP(=S)(OC)OC)C(=O)OCC (stereo not given) |  | inactive
CON(C)C(=O)Nc1ccc(Cl)c(Cl)c1 |  | inactive
CCNc1nc(Cl)nc(NCC)n1 |  | inactive
CNC(=S)S |  | inactive
CCOP(=S)(OCC)SCn1c(=O)oc2cc(Cl)ccc21 |  | inactive
Cc1c(F)c(F)c(COC(=O)C2C(/C=C(\Cl)C(F)(F)F)C2(C)C)c(F)c1F (stereo not given) |  | inactive
COc1nc(NC(C)C)nc(NC(C)C)n1 |  | inactive
CC1=C(C(=O)Nc2ccccc2)SCCO1 |  | inactive
OC(c1ccc(Cl)cc1)(c1cncnc1)c1ccccc1Cl (stereo not given) | 77.2 µM (active) | 
Cc1cc(Cl)ccc1OCC(=O)O |  | inactive
CCCCC(CC)COC(=O)c1ccccc1C(=O)OCC(CC)CCCC (stereo not given) |  | inactive
C=CCC1=C(C)C(OC(=O)C2C(C=C(C)C)C2(C)C)CC1=O (stereo not given) | 9.99 µM (active) | 
